# Experiments:
# Assay in all cases: DAPPL (digital affinity profiling via proximity ligation, sequencing); 10 mM Tris-HCl pH 7.5, 50 mM NaCl, 1 mM DTT, 4% glycerol, room temperature, 30 min; GST-TFs on glutathione beads, 16-mer random dsDNA library, 0.1% formaldehyde crosslink after washing; high values mean tight binding
# Conditions in all cases: protein: recombinant; tags: N-terminal GST; dsDNA, one strand shown
# [1] = molecular target: T1, FEV (Homo sapiens, UniProt Q99581 1-238)
# T1 sequence: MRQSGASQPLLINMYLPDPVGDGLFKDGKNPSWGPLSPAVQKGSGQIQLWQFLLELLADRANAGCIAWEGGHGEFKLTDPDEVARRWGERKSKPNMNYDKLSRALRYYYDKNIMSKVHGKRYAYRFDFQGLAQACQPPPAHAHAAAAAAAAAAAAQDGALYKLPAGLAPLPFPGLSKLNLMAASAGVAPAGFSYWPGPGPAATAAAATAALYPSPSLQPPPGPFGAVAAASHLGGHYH
# In short: (§1)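 After expression in yeast as GST fusions, human transcription factors were bound to glutathione beads, DNA-barcoded and mixed with a tag-only sample. The pools were incubated with 200 nmole of a 16-mer random double-stranded DNA library in Tris/NaCl/DTT/glycerol buffer (30 min, room temperature), washed and crosslinked with 0.1% formaldehyde. Proximity ligation with BsaI/T4 ligase ran for 1 h at 37 °C, before PCR amplification and sequencing on an Illumina NextSeq500. Binding signal is a hexamer's read frequency for a factor divided by its frequency for the tag-only sample.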
# [2] = molecular target: ETV5 (Homo sapiens, UniProt P41161 1-510)
# In short: as §1
# [3] = molecular target: T2, SPIC (Homo sapiens, UniProt Q8N5J4 1-248)
# T2 sequence: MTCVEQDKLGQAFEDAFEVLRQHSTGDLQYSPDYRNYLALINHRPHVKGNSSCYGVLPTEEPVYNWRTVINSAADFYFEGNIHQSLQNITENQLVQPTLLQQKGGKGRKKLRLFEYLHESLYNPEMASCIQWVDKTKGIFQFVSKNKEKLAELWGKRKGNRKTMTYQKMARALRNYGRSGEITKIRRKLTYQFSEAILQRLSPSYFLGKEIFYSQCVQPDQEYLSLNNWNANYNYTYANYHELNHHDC
# In short: as §1
# [4] = molecular target: ELF4 (Homo sapiens, UniProt Q99607 1-663)
# In short: as §1
# [5] = molecular target: T3, ELK4 (Homo sapiens, UniProt P28324-2 1-405)
# T3 sequence: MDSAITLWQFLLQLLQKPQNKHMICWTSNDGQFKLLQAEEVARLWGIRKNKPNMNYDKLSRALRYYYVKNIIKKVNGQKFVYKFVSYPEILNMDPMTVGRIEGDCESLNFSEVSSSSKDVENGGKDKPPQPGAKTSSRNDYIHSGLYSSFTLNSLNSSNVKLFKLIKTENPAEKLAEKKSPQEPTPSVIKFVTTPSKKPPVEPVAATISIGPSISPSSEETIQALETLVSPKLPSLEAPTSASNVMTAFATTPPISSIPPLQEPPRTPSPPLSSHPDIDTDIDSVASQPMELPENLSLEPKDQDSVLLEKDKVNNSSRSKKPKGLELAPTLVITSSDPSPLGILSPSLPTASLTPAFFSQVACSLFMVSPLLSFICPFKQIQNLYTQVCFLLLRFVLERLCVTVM
# In short: as §1
# [6] = molecular target: T4, ETV2 (Homo sapiens, UniProt O00321 1-342)
# T4 sequence: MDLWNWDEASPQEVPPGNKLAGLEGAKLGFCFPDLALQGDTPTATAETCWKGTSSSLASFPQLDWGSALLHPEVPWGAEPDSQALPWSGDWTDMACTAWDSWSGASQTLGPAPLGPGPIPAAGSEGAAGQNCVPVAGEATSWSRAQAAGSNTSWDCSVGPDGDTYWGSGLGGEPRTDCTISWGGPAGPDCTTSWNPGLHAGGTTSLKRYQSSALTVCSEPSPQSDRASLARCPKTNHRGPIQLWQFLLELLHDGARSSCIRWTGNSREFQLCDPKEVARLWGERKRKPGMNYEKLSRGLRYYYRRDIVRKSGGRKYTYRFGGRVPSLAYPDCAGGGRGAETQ
# In short: as §1
# [7] = molecular target: T5, ELF3 (Homo sapiens, UniProt P78545 1-371)
# T5 sequence: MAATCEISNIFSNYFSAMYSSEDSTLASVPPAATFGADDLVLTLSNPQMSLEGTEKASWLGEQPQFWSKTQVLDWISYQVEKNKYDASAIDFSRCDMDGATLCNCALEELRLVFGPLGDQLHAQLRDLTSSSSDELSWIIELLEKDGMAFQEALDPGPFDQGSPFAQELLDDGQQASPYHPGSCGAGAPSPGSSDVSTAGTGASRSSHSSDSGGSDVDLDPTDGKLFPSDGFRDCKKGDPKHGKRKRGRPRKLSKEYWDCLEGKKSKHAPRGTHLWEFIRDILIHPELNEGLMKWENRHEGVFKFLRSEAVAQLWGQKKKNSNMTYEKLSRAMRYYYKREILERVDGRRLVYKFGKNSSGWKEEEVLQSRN
# In short: as §1
# [8] = molecular target: ETV1 (Homo sapiens, UniProt P50549 1-477)
# In short: as §1
# [9] = molecular target: T6, ERF (Homo sapiens, UniProt P50548 1-548)
# T6 sequence: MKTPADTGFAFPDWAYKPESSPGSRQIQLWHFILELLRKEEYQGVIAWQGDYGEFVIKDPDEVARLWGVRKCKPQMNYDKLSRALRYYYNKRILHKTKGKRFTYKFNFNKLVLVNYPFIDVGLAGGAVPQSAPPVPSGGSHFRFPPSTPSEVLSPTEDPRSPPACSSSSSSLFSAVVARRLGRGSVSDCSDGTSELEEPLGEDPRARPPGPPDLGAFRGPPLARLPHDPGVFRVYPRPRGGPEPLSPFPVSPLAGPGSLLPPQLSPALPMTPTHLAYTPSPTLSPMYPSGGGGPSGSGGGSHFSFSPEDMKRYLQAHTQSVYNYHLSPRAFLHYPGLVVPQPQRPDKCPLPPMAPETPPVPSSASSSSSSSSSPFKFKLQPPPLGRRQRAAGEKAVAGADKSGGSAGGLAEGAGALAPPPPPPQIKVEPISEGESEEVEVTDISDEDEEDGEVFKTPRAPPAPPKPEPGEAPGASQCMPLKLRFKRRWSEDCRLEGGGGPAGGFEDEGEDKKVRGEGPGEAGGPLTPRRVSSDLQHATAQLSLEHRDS
# In short: as §1
# [10] = molecular target: T7, ETV3L (Homo sapiens, UniProt Q6ZN32 1-361)
# T7 sequence: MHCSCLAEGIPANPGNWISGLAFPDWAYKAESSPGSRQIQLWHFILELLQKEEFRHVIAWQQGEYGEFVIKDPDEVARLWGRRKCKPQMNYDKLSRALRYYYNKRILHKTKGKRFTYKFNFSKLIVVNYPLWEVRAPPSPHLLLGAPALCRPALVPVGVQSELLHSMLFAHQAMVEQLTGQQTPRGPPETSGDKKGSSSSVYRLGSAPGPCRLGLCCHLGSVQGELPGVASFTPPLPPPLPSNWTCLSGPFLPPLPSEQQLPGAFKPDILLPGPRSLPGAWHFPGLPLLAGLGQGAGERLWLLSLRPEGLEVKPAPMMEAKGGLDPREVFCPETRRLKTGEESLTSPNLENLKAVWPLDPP
# In short: as §1
# [11] = molecular target: T8, ETS2 (Homo sapiens, UniProt P15036 1-469)
# T8 sequence: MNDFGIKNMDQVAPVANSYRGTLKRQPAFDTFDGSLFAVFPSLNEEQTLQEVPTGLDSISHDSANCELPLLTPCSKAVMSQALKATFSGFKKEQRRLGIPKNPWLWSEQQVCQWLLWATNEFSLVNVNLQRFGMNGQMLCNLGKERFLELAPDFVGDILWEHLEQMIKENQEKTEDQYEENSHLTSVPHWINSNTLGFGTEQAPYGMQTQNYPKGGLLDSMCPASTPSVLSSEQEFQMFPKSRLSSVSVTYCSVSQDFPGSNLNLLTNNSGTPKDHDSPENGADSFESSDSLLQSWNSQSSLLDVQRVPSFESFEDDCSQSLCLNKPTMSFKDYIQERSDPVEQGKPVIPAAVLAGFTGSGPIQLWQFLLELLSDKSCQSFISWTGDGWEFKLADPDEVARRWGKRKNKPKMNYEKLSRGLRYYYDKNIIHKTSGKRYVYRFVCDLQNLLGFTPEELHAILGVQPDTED
# In short: as §1
# [12] = molecular target: T9, SPDEF (Homo sapiens, UniProt O95238 1-335)
# T9 sequence: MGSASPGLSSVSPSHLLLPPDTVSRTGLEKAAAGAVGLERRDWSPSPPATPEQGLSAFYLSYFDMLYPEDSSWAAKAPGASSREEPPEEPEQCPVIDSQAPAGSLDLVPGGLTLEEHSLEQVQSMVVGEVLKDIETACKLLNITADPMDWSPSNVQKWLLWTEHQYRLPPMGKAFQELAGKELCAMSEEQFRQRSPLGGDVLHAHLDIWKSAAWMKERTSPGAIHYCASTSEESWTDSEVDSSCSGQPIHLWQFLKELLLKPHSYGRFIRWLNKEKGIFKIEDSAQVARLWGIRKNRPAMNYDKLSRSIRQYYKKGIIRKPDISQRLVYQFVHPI
# In short: as §1
# [13] = molecular target: T10, ETV7 (Homo sapiens, UniProt Q9Y603 1-341)
# T10 sequence: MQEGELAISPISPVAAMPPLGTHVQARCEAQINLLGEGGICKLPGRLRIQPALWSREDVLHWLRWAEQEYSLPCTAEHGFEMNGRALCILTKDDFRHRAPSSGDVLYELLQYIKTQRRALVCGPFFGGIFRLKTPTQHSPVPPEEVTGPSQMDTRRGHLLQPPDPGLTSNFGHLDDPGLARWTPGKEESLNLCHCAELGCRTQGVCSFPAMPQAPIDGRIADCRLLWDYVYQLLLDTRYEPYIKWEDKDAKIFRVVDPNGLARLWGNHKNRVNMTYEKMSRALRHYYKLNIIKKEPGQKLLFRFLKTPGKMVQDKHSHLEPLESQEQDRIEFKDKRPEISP
# In short: as §1
# [14] = molecular target: T11, ELF5 (Homo sapiens, UniProt Q9UKW6-2 1-255)
# T11 sequence: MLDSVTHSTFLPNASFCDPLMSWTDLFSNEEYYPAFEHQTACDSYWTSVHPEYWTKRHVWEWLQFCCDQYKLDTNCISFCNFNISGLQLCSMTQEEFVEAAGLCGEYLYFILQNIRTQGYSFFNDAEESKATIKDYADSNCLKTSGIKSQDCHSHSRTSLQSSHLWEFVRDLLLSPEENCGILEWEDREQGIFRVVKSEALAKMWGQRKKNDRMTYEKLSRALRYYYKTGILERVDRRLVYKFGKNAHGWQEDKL
# In short: as §1
# [15] = molecular target: T12, ETV3 (Homo sapiens, UniProt P41162-2 1-143)
# T12 sequence: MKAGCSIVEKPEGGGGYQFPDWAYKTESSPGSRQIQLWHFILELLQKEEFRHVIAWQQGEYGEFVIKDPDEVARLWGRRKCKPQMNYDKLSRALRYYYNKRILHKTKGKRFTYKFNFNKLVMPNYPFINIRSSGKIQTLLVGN
# In short: as §1
# [16] = molecular target: ETV6 (Homo sapiens, UniProt P41212 1-452)
# In short: as §1
# ETV6, sequence (P41212 whole entry): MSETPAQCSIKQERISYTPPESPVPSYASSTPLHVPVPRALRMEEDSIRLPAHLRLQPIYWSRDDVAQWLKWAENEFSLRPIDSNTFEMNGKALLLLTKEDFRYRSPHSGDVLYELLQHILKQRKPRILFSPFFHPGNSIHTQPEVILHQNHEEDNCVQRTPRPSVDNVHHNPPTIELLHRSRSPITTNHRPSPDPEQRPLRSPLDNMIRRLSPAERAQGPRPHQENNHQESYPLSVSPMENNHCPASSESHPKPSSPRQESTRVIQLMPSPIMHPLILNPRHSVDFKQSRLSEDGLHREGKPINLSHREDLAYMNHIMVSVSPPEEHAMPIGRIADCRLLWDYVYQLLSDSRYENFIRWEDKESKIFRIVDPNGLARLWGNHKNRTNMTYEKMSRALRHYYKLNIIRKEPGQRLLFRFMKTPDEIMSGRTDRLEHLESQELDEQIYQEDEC
# ETV1, sequence (P50549 whole entry): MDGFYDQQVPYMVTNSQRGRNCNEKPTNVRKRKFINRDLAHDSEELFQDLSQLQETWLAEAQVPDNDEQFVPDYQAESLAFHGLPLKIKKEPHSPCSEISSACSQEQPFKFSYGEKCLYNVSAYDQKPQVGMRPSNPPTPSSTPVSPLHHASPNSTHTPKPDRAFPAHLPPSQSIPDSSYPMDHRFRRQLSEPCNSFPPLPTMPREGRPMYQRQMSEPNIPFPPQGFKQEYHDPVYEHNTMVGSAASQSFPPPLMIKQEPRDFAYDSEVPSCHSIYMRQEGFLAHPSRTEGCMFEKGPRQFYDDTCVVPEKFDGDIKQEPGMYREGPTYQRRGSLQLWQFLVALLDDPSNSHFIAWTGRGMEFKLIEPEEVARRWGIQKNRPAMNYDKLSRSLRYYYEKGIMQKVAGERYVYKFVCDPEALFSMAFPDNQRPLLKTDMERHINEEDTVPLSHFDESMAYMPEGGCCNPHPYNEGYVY
# ELF4, sequence (Q99607 whole entry): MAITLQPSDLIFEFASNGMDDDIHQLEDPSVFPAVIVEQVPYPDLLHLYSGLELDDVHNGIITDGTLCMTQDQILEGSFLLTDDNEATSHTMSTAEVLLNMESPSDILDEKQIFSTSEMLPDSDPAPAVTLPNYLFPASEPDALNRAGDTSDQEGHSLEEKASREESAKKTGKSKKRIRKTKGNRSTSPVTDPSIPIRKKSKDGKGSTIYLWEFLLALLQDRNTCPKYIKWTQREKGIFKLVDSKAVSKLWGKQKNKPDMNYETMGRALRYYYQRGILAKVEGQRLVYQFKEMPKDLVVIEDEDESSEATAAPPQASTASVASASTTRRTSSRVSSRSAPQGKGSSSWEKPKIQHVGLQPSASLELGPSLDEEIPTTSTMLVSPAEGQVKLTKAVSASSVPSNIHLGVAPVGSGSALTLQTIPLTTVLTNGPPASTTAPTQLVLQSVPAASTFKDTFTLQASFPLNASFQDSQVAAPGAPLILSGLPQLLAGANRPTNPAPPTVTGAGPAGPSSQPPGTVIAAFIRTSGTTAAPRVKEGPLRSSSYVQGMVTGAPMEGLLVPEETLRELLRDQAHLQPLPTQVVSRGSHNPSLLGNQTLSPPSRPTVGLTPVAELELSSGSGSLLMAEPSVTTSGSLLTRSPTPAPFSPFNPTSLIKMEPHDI
# ETV5, sequence (P41161 whole entry): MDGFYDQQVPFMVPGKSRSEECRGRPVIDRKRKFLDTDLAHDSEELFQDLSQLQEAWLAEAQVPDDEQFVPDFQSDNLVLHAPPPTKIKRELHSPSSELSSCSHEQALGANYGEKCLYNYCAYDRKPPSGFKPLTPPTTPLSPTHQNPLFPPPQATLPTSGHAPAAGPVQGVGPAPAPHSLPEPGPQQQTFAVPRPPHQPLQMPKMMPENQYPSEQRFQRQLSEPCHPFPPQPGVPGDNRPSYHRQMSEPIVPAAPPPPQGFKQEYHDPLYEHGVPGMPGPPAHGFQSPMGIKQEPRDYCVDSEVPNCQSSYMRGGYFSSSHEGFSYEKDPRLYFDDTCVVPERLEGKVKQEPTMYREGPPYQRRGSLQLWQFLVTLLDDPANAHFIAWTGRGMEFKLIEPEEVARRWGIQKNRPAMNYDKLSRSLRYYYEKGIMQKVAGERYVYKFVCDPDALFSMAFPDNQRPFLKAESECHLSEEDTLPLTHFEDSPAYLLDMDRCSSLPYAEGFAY
Sequence,binding signal [1],binding signal [2],binding signal [3],binding signal [4],binding signal [5],binding signal [6],binding signal [7],binding signal [8],binding signal [9],binding signal [10],binding signal [11],binding signal [12],binding signal [13],binding signal [14],binding signal [15],binding signal [16]
CTGTCC,"1.19 fold enrichment (6-mer frequency, TF over GST control)","1.41 fold enrichment (6-mer frequency, TF over GST control)","1.13 fold enrichment (6-mer frequency, TF over GST control)","1.28 fold enrichment (6-mer frequency, TF over GST control)","1.24 fold enrichment (6-mer frequency, TF over GST control)","1.2 fold enrichment (6-mer frequency, TF over GST control)","1.17 fold enrichment (6-mer frequency, TF over GST control)","1.4 fold enrichment (6-mer frequency, TF over GST control)","1.28 fold enrichment (6-mer frequency, TF over GST control)","1.13 fold enrichment (6-mer frequency, TF over GST control)","1.33 fold enrichment (6-mer frequency, TF over GST control)","1.27 fold enrichment (6-mer frequency, TF over GST control)","1.28 fold enrichment (6-mer frequency, TF over GST control)","1.3 fold enrichment (6-mer frequency, TF over GST control)","1.14 fold enrichment (6-mer frequency, TF over GST control)","1.26 fold enrichment (6-mer frequency, TF over GST control)"
CGGAAG,"3.68 fold enrichment (6-mer frequency, TF over GST control)","3.27 fold enrichment (6-mer frequency, TF over GST control)","2.79 fold enrichment (6-mer frequency, TF over GST control)","2.61 fold enrichment (6-mer frequency, TF over GST control)","2.16 fold enrichment (6-mer frequency, TF over GST control)","2.63 fold enrichment (6-mer frequency, TF over GST control)","3.01 fold enrichment (6-mer frequency, TF over GST control)","3.2 fold enrichment (6-mer frequency, TF over GST control)","2.46 fold enrichment (6-mer frequency, TF over GST control)","2.71 fold enrichment (6-mer frequency, TF over GST control)","3.01 fold enrichment (6-mer frequency, TF over GST control)","3.02 fold enrichment (6-mer frequency, TF over GST control)","2.8 fold enrichment (6-mer frequency, TF over GST control)","3.37 fold enrichment (6-mer frequency, TF over GST control)","3.28 fold enrichment (6-mer frequency, TF over GST control)","3.4 fold enrichment (6-mer frequency, TF over GST control)"

# Reference: PMC7862700, “An all-to-all approach to the identification of sequence-specific readers for epigenetic DNA modifications on cytosine”
